The results in this text go back to PubChem BioAssay AID651995 (Sanford-Burnham Center for Chemical Genomics, 2013).

Molecules are shown by their SMILES. The whole screen tested about 2,500 compounds, of which about 480 (19%) were called active. Not all results are given here. Unmarked numbers belong to inactive results.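 The calls were made as follows: active = mean inhibition above about 25% (limit read from the data); inactive = the rest.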

This assay is described as follows: inhibitors of Wnt3a-driven luciferase in Wnt-LIGHT cells – cell-based, luminescence, single concentration, counter-screen for Gli-SUFU antagonist project, confirmation (AID 651995). Particulars: Wnt3a-driven luciferase reporter, at 6.25 µM, active compounds read high. On the technique in general: The purpose of a counterscreen is to sort out artefacts and off-target activity.
Consider `CC(=O)Nc1cccc(OCC(=O)/C=C2\N(C)c3ccccc3C2(C)C)c1`, for which the inhibition is -13.7%.

As to `CCc1ccc(C2C(C#N)=C(N)N(N3CCOCC3)C3=C2C(=O)CC(C)(C)C3)s1` (stereo not given), the inhibition is -28.8%.

In the case of `O=C1C=C(c2ccnc3cc(Cl)ccc23)C[C@@H](c2ccc3c(c2)OCO3)C1`, the inhibition is 27.6% (active).

As for `O=C(O)c1ccc(N/N=C/c2ccc3ncccc3c2)cc1`, the inhibition is 95% (active).

As for `CCOC(=O)c1cnc(Nc2nc3ccccc3o2)nc1CSC(=S)N1CCCCC1`, the inhibition is -97.9%.

Turning to `COc1ccc(Cn2c(-c3ccc(Cl)cc3)c[n+]3ccccc23)cc1`, the inhibition is -74.3%.

As to `CC(C)Oc1ccc(/C=N/NC(=O)c2nnn(-c3nonc3N)c2CN(C)C2CCCCC2)cc1`, the inhibition was -59.5%.

`CN(C)c1cc[n+](Cc2ccccc2)cc1`: the inhibition is 12.4%.

Take `C/C(=N\NC(=O)Cc1ccc(Cl)cc1)c1ccccn1`: the inhibition is 48.9% (active).

In the case of `NC(N)=Nc1nc(-c2ccccc2)c2cc(Cl)ccc2n1`, the inhibition is -5.22%.

Take `CCn1c(SCc2ccccc2)nc2cc(OC)c(OC)cc2c1=O`: the inhibition was -22.5%.

Turning to `COc1ccccc1C1C2=C(COC2=O)Nc2cc3c(cc21)OCO3` (stereo not given), the inhibition was -30.9%.

Turning to `Cc1ccc(C)c(S(=O)(=O)N2CCN(c3ncnc4sccc34)CC2)c1`, the inhibition was 11.2%.

As for `COc1cccc2cc(C(N)=O)/c(=N\NC(=O)c3ccccc3)oc12`, the inhibition was -3.11%.

Turning to `Cc1cc(C(=O)CSc2nc(N)cc(=O)[nH]2)c(C)n1-c1cccc(F)c1`, the inhibition is -15.5%.

Take `O=C(Nc1nc2ccc([N+](=O)[O-])cc2s1)c1ccc(S(=O)(=O)N2CCCc3ccccc32)cc1`: the inhibition is 65.8% (active).

For `COc1ccc2c(C)cc3nnnn3c2c1`, the inhibition is -7.11%.

On to `NS(=O)(=O)c1ccc(CCNC(=O)CCCn2c(SCC(=O)N3CCCC3)nc3ccsc3c2=O)cc1`, for which the inhibition was -9.95%.

Turning to `O=C(Nc1ccnn1C1CCN(C/C=C/c2ccc(F)cc2)CC1)C1CCCC1`, the inhibition was -63.4%.

For the compound `CCOC(=O)c1ccc(NC(=O)Cn2cnc3cc(C)c(C)cc32)cc1`, the inhibition is -27.9%.

Turning to `Cc1c(Cl)c([N+](=O)[O-])nn1Cc1ccc(C(=O)N/N=C\c2cc(Cl)ccc2O)o1`, the inhibition is 61.7% (active).

As to `N#Cc1ccc(C(=O)Nc2nc(-c3cccs3)c(C(=O)C(F)(F)F)s2)cc1`, the inhibition is 65.1% (active).

With `COc1ccc2nc(SCC(=O)Nc3c(C)cc(C)cc3C)[nH]c2c1`, the inhibition is -15%.

As for `Cc1nn(C)c(Cl)c1CN1CCC(n2nccc2NC(=O)C2CCCC2)CC1`, the inhibition was -36.2%.

`COC(=O)c1ccccc1NC(=O)C1(S(=O)(=O)c2ccc(Cl)cc2)CC1`: the inhibition is -1.78%.

Regarding `COC(=O)Cc1[nH]n(-c2nc3ccccc3s2)c(=O)c1C(C)=Nc1ccc(OC)cc1`, the inhibition is 104% (active).

Take `CCC1CCCCN1CCCNC(=O)Cn1nc(-c2ccccc2)ccc1=O` (stereo not given): the inhibition is 12.7%.

In the case of `COc1cc(C(=O)OC2CCOC2=O)c([N+](=O)[O-])cc1OC` (stereo not given), the inhibition was 1.38%.

With `CC(C)c1ccc(OCC(O)CN2CCN(c3ccccn3)CC2)cc1` (stereo not given), the inhibition was -70.7%.

As for `CC(C)(CNC(=O)c1ccc(Cl)c(S(=O)(=O)N2CCc3ccccc3C2)c1)N1CCOCC1`, the inhibition is -21.4%.

As for `Cc1cccc(NS(=O)(=O)c2ccc(-c3cnc(C4CC4)o3)cc2)c1`, the inhibition was -40.9%.

Consider `Cc1ccc(C(=O)C[n+]2cc(-c3ccccc3)n3c2CCCCC3)cc1`, for which the inhibition is -0.91%.

For the compound `COCCn1c(CN2CCC(Cc3ccccc3)CC2)nc2c1c(=O)n(C)c(=O)n2C`, the inhibition was 16.5%.

Regarding `CCOC(=O)c1cnc(-n2nc(C)cc2C)nc1NNc1cc(C)nc(-c2ccccc2)n1`, the inhibition is 40.7% (active).

As for `CCN(CC)S(=O)(=O)c1ccc(Cl)c(C(=O)NC(C)C(c2cccs2)N2CCCC2)c1` (stereo not given), the inhibition is -35.1%.

`C=CCn1c(SCC(=O)CC(=O)OCC)nc2cc(C(=O)N3CCC(C(N)=O)CC3)ccc2c1=O`: the inhibition is -31.2%.

On to `CCCCNc1nc2c(c(=O)n(C)c(=O)n2C)n1Cc1cccc(OC)c1`, for which the inhibition was 36.1% (active).

As to `C=CCC1(CC=C)CCCN1C(=O)c1cc(COc2ccc(-n3cncn3)cc2)on1`, the inhibition is -17%.

On to `CCOc1ccc(-n2c(O)c(/C=N/Nc3nc(C)cc(C)n3)c3ccccc3c2=O)cc1`, for which the inhibition was 16.1%.

Regarding `Cc1cc(C)c(SCCc2ccncc2)c(C)c1`, the inhibition is 32% (active).

Consider `CN(C)CCN(C(=O)C1CCCCC1)c1nc2cc3c(cc2s1)OCO3`, for which the inhibition was -21.9%.

With `COc1cccc(-n2cc(C(=O)O)c3ccccc3c2=O)c1`, the inhibition was 20.7%.

For the compound `O=C1/C(=C\c2cccnc2)CN(Cc2ccccc2)C/C1=C\c1cccnc1`, the inhibition was -9.32%.

With `O=C(CN1C(=O)c2ccccc2S1(=O)=O)N1CCc2ccccc21`, the inhibition is 72.4% (active).

As for `CC1(C)CC(=O)c2c(n(S(=O)(=O)c3ccccc3)c3ccc(NS(=O)(=O)c4ccccc4)cc23)C1`, the inhibition was 13.1%.

For `COc1ccccc1CCNC(=O)C(=O)NCCC1CCCCN1S(=O)(=O)c1cccs1` (stereo not given), the inhibition is -17.3%.

On to `O=[N+]([O-])c1ccc(N2CCN(CC(O)COc3ccccc3)CC2)cc1` (stereo not given), for which the inhibition was -30.2%.

Consider `CCNC(=S)N(CCN(CC)CC)Cc1cc2cc3c(cc2[nH]c1=O)OCO3`, for which the inhibition is -0.1%.

With `CCN(CCO)C(=S)Nc1cc(C(=O)OC)ccc1C(=O)OC`, the inhibition is -4.1%.

Turning to `CCc1c(C)[nH]c(=S)c(C#N)c1C`, the inhibition was -19.5%.

`Cc1ccccc1C(=O)NC(=S)Nc1ccc(N2CCN(C(=O)c3ccccc3)CC2)cc1`: the inhibition is 41.2% (active).

On to `Cc1ccc(NC(=S)Nc2ccc(F)cc2)cc1`, for which the inhibition was -8.22%.

In the case of `Cc1ccc(-c2nc3c(cnn3-c3ccccc3)c(=O)o2)cc1`, the inhibition is 4.18%.

Turning to `Cc1ccc(Nc2nc(N3CCOCC3)nc(N3CCOCC3)n2)cc1Cl`, the inhibition is -104%.

Turning to `COc1ccccc1N1CCN(Cc2cc(OC)c3c(c2)OCO3)CC1`, the inhibition is -25%.

For `Cc1ccc(S(=O)(=O)NC(C)C(=O)Nc2ccccc2C(=O)N2CCCC2)cc1` (stereo not given), the inhibition is -22.3%.

On to `CCN(CC)CCNC(=O)c1ccc(NC(=O)c2cc(-c3ccncc3)nc3ccccc23)cc1`, for which the inhibition was -2.49%.

With `CCOc1ccc(-n2c(O)c(/C=N/c3ccnn3Cc3ccncc3)c3ccccc3c2=O)cc1`, the inhibition is -8.8%.

Take `COc1ccc(C(=O)NC2CCCc3c2cnn3-c2cccc(C)c2C)c(OC)n1` (stereo not given): the inhibition is 24.6%.

Consider `O=C(c1cc(Cl)cc(Cl)c1)N1CCC(=O)N(C(COCc2ccccc2)Cc2ccccc2)CC1` (stereo not given), for which the inhibition is -8.85%.

For the compound `COc1ccc(/C=N/N=C2/C(=O)Nc3ccccc32)cc1O`, the inhibition was -23.9%.

Take `c1c2c(cc3sc(N4CCCCC4)nc13)OCCO2`: the inhibition is 85.8% (active).

For the compound `Cc1ccc(S(=O)(=O)N2C[C@@H]3CCCC[C@@H]3[C@@H](C)[C@H]2c2cn(Cc3ccccc3)c3ccc(F)cc23)cc1`, the inhibition was 30.5% (active).

`COc1ccc(NS(=O)(=O)c2ccc(NC(C)=O)cc2)cc1OC`: the inhibition was 13.2%.

Consider `CC(=O)c1c(C)[nH]c(C(=O)OCC(=O)Nc2sc3c(c2C#N)CCCC3)c1C`, for which the inhibition is -44.3%.

Consider `Cc1ccc(NC(=O)CN(C)CC(=O)Nc2cccc(F)c2)cc1[N+](=O)[O-]`, for which the inhibition was 36.3% (active).

With `Brc1c(CSc2nncc3ccccc23)nc2ccccn12`, the inhibition was 1.67%.

On to `Cc1cccc2nc(CSc3nc4[nH]ncc4c(=O)n3-c3cccc(Cl)c3)cc(=O)n12`, for which the inhibition is 33.2% (active).

Consider `O=C(Nc1cccc(S(=O)(=O)Nc2ccc(Cl)cc2)c1)c1ccc2c(c1)OCCO2`, for which the inhibition is -22.2%.

`CN(C)C(CNC(=O)Cc1ccc([N+](=O)[O-])cc1)c1ccccc1` (stereo not given): the inhibition was -27%.

As to `COc1ccc(OC)c(/C=N/NC(=O)c2ccc[n+](CC(=O)c3ccccc3)c2)c1`, the inhibition is 2.64%.

For `C=CCOC(=O)C1=C[C@@H](c2ccc3c(c2)OCO3)C[C@@H](OCCCCO)O1`, the inhibition is -7.34%.

`C/C(=N\Nc1ccc(Cl)nn1)c1ccccc1O`: the inhibition is -26.7%.

Consider `CN1C(CC(=O)Nc2ccc(Br)cc2)c2ccccc2CC1(C)C` (stereo not given), for which the inhibition was -37.9%.

As for `CCc1c(C)nc2cc(C)[nH]n2c1=O`, the inhibition is -9.69%.

Regarding `Cc1ccsc1C(=O)OCC(=O)c1cc(C)n(CC2CCCO2)c1C` (stereo not given), the inhibition is 104% (active).

In the case of `O=C(Nc1cc2c3c(c1)C1CCCC1CN3CC1CCCC21)c1ccc([N+](=O)[O-])cc1` (stereo not given), the inhibition is -20.4%.

For the compound `Cc1nonc1C1CCCN1C(=O)c1cc(COc2cccc(C(F)(F)F)c2)on1` (stereo not given), the inhibition is -42%.

With `O=C(CN1CCN(S(=O)(=O)c2cc(Cl)ccc2Cl)CC1)c1ccc(O)c(O)c1`, the inhibition is 73.7% (active).

Consider `CC(=O)/C(=N\Nc1ccc(Cl)cc1Cl)Sc1cccc2cccnc12`, for which the inhibition is -140%.

Regarding `Nc1ccc(C(=O)N2CCN(S(=O)(=O)c3ccc(Cl)cc3)CC2)cc1[N+](=O)[O-]`, the inhibition is -13.1%.

Take `Cc1ccc(S(=O)(=O)N(Cc2cc3ccccc3[nH]c2=O)CC2CCCO2)cc1` (stereo not given): the inhibition is 1.8%.

Regarding `Cc1cc(NC(=O)c2cccc(N3C(=O)CCC3=O)c2)no1`, the inhibition was 66% (active).

For the compound `O=C(NCCOCc1ccc(Cl)cc1)c1ncn[nH]1`, the inhibition is 33.3% (active).

With `O=C(O)CCCn1cc(NC(=O)COc2cccc(Cl)c2)cn1`, the inhibition is 6.24%.

With `COC(=O)c1ccc(CSc2nnc(N)s2)o1`, the inhibition was -4.51%.

Consider `CNc1ccc(SC#N)cc1`, for which the inhibition is -9.54%.

Regarding `CC(=O)N1CCCc2cc(S(=O)(=O)N3CCCC(C(=O)N4CCN(c5cccc(Cl)c5)CC4)C3)ccc21` (stereo not given), the inhibition is 29.8% (active).

Regarding `CCCc1nc(N)nc2c1C(=O)CC(C)(C)C2`, the inhibition is 9.89%.

On to `CC(C)(C)c1ccc(Oc2ccc(N)cc2)cc1`, for which the inhibition was 106% (active).

On to `COc1ccc(Cc2nnc(N/N=C/c3ccccc3O)[nH]c2=O)cc1OC`, for which the inhibition was 59.9% (active).

For the compound `CN(NC(=O)c1ccccc1F)c1nc(C(F)(F)F)nc2ccccc12`, the inhibition is -20%.

`COc1ccccc1/C=C/CN1CCC(CO)(Cc2ccccc2)CC1`: the inhibition was 3.26%.

For the compound `COc1cc(C(=O)OC(C)C(=O)NCC2CCCCC2)cc(NC(=O)c2ccco2)c1OC` (stereo not given), the inhibition was -76.6%.

As to `CCCOc1ccccc1C1CC(=O)Nc2cc3c(cc21)OCO3` (stereo not given), the inhibition was -18.6%.

In the case of `CC(C)Oc1ccc(CN2CCC(n3nccc3NC(=O)c3cccnc3)CC2)cc1`, the inhibition is -35.7%.

For the compound `CN(c1ccc2nc3ccccc3c(=O)n2n1)C1CCCCC1`, the inhibition was 101% (active).

As to `c1ccc(-n2nnnc2N2CCOCC2)cc1`, the inhibition was -14.5%.

With `CC(C)OCC(O)CN1CCN(C(c2ccccc2)c2ccccc2)CC1` (stereo not given), the inhibition was -21.2%.

In the case of `CC1(C)Cc2ccccc2/C(=C/C(=O)c2ccccc2)N1`, the inhibition was 9.91%.

As to `CCN1/C(=C/C(=S)Nc2ccccc2)Sc2ccccc21`, the inhibition is -77.3%.

Take `C=CCNC(=S)/N=c1/ccccn1Cc1ccccc1`: the inhibition was -4.94%.

Take `Cc1ccc(-c2nc(CSCC(=O)NC3CCN(Cc4ccccc4)CC3)c(C)o2)cc1`: the inhibition was -19.9%.

On to `Cc1onc(-c2ccccc2)c1C(=O)Nc1ccccc1C#N`, for which the inhibition is -19.9%.

Turning to `CCCC1=Nc2cc(C(=O)NCc3ccco3)ccc2Sc2ccccc21`, the inhibition is -23.7%.

As to `N#CC(C#N)=CN=c1ccn(Cc2ccc(Cl)cc2Cl)cc1`, the inhibition is -5.79%.

On to `COc1ccc(C(=O)NCc2nnc(SCCOc3ccccc3)n2C)cc1`, for which the inhibition is -33.1%.

Consider `O=C1/C(=C/c2ccc(F)cc2)SC(=S)N1NS(=O)(=O)c1ccccc1`, for which the inhibition is 12.4%.

For `CCN(CC(=O)Nc1cc(Cl)ccc1C)C(=O)CSCc1ccc(C)cc1`, the inhibition is -8.43%.

Take `Cc1cc([N+](=O)[O-])c(-c2ccc(/C=N/n3cnnc3)o2)cc1Cl`: the inhibition was -8.22%.

One may read the inhibition as the relative decrease from the control value, in per cent.
